Bioassay records from PubChem BioAssay.
The sample as a whole holds a higher share of hits than the screen did.
Tgondii IFNg: T. gondii growth inhibition with IFN-gamma, primary screen, cell-based. 3.8% of 69,000 active. activity change, negative = inhibition, % (concentration not given with the values). Toxoplasma gondii growth in IFN-gamma-treated host cells; active compounds read low; in the data active = activity change below about -70%, passing the limit was not always enough;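 note: host cells are HeLa cells infected with Toxoplasma gondii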
Large screens that a line does not name were inactive; ! = not active in a repeat.

O=c1nc(Nc2ccc(OC(F)(F)F)cc2)c2ccccc2o1	none
NC(=O)C(c1ccccc1)(c1ccc(F)cc1)c1ccc(F)cc1	none
O=S(=O)(Cc1cc(Cl)sc1Cl)c1ccc(Cl)cc1	Tgondii IFNg -101
Nc1ccccc1NC(=O)c1ccc(CNc2nccc(-c3cccnc3)n2)cc1	Tgondii IFNg -79!
CCOc1ccc(-c2nc(CN3CCN(C(=O)Nc4ccc(C)cc4Cl)CC3)c(C)o2)cc1	none
Cn1cnc2cc(C(=O)N3CC(C(=O)NCCc4ccc(F)cc4)C3)ccc21	none
COc1cc(C(=O)N2CCC3(CC2)NC(=O)c2ccc(Cl)cc2N3)cc(OC)c1OC	none
CCn1nnnc1SCC(=O)N1c2ccccc2Sc2ccccc21	none
OC1(C(F)(F)F)CC(/C=C/c2ccc3c(c2)OCO3)=NN1 (stereo not given)	Tgondii IFNg -86
COc1ccccc1-c1cc(NC(=O)c2cccc(Cn3ccnc3C)c2)n(C)n1	none
O=C1NCC[C@]12CN(Cc1nccs1)C[C@H]2c1ccccc1	none
CC1CN(CC(=O)NCc2ccc3c(c2)OCO3)Cc2cc(Cl)ccc2O1 (stereo not given)	none
COc1ccnc(Cn2c(C3CCNCC3)cc3cccnc32)c1OC	none
C[C@H]1CN([C@@H](C)CO)C(=O)Cc2cc(NC(=O)C3CCCCC3)ccc2O[C@@H]1CN(C)Cc1ccc(Cl)c(Cl)c1	none
Cn1cnc(-c2nc(C(=O)NCC3CCCO3)c3ccccn23)c1 (stereo not given)	none
CN(C)C(=O)N1C[C@H]2COC[C@@H](CC(=O)N3CCCC3)[C@H]2C1	none
CC(C)c1ccc(NC(=O)Cn2c(=O)cc(C(=O)N3CCc4ccccc4C3)c3ccccc32)cc1	none
Cc1oc(-c2ccc(C(=O)NCCc3cnc[nH]3)cc2)nc1CN1CCN(c2ccccc2)CC1	Tgondii IFNg -110
CN(Cc1ccoc1)c1ccc(-c2nccn2C)nn1	none
COc1ncccc1CN1CCC2(CC1)CC(c1cnn(C)c1)CO2 (stereo not given)	none
CC1=CC[C@@H]2CN(C(=O)c3nc(=O)[nH]c4ccccc34)C[C@@H]2C1	none
COc1cccc(C2(NC(=O)c3cccc(N4CCCC4=O)c3)CCCC2)c1	none
N#Cc1c(Cl)cccc1Oc1ccc(-c2ccn[nH]2)cc1	none
CC(=O)Nc1ccc(-c2cn(CC3CC(=O)N(C4CCCC4)C3)nn2)cc1 (stereo not given)	none
CC1(C)CC(=O)c2c(C(F)(F)F)nn(-c3ccc(C(N)=O)c(NC4CCC(OC(=O)CN)CC4)c3)c2C1 (stereo not given)	Tgondii IFNg -76
Cn1c(C2CCCN(C(=O)CCNc3ccc(Cl)cn3)C2)nc2ccccc21 (stereo not given)	none
CCCN(CCC)c1nc(-c2ccc(Cl)cc2)nc2ccccc12	none
CCCCNS(=O)(=O)c1ccc(S(=O)(=O)NCc2ccncc2)cc1	Tgondii IFNg -80
CCn1c(CC2CCN(C(=O)c3cc(C(C)C)nn3C)CC2)n[nH]c1=O	none
COc1cc(C(=O)NC(C)c2nc(-c3ccc(C)cc3)n[nH]2)cc(OC)c1OC (stereo not given)	none
O=C1CCCc2c1[nH]c1ccc(-c3ccccc3CO)cc21	Tgondii IFNg -75
CCN(CC)CCNC(=O)c1ccc(N)cc1	none
CC(C)Cc1noc(CN(C)c2nc(CCN)nc3ccccc23)n1	none
COc1ccc(O)c(N)c1	none
CN(C)CCO[C@H]1CN(C(=O)c2ccnnc2)[C@H]2COC[C@@H]12	none
O=c1c(CN(Cc2ccccn2)CC2CCCO2)coc2ccccc12 (stereo not given)	none
CC1CCN(S(=O)(=O)c2ccc3c(c2)CCC(=O)N3CC(=O)Nc2ccc3c(c2)OCO3)CC1	none
O=C(Cn1c(=O)n(CC2CC2)c2ccc(C(=O)O)cc21)NCc1cccs1	none
N#Cc1cccc(-c2ccc(C3[C@@H]4CN(C(=O)c5ccc6c(c5)OCO6)C[C@H]3N4)cc2)c1 (stereo not given in full)	Tgondii IFNg -75!
CC(C)CNC(=O)C1=NOC2(CCN(C(=O)c3ccccn3)C2)C1 (stereo not given)	none
CCC(c1cccnc1)N(C)C(=O)c1ccc(S(N)(=O)=O)cc1 (stereo not given)	none
Cc1ccc(-c2ccccc2NC(=O)CS(=O)CC(=O)Nc2ccc(C)c(Cl)c2)o1 (stereo not given)	none
CN1C[C@@H](NC(=O)C2CCC2)C[C@H]1C(=O)NCCc1c[nH]c2ccccc12	none
CCc1ccc(NC(=O)c2c(O)c3cccnc3n(-c3cccc(F)c3)c2=O)cc1	none
CNC(=O)CCc1cc(C)nc(C2CCCN2)n1 (stereo not given)	none
COc1ccc(-c2ncccc2NC(=O)C(C)C)c2ccc(C)nc12	none
CCOc1cccc(C2c3[nH]c4ccccc4c3CCN2C(=O)c2cccc(OC)c2)c1 (stereo not given)	Tgondii IFNg -103
CCOc1cccc(C2c3[nH]c4ccccc4c3CCN2C(=O)COc2ccccc2)c1 (stereo not given)	none
Cc1cc(C)c2c(c1)[C@@H](N(Cc1cc(C(F)(F)F)cc(C(F)(F)F)c1)c1nnn(C)n1)CCCN2CC1CCC(C(=O)O)CC1 (stereo not given in full)	Tgondii IFNg -81
CCOc1cccc(C2c3[nH]c4ccccc4c3CCN2C(=O)c2ccccc2OC)c1 (stereo not given)	Tgondii IFNg -105
COc1ccc(CN2CCN(Cc3ccc(Cl)cc3)CC2)c(F)c1F	none
COCC(=O)N1CCC2(CCC2NS(=O)(=O)c2ccccc2)CC1 (stereo not given)	none
O=C(NCc1c(Cl)cccc1Sc1ccc(Cl)cc1)c1ccc(Cl)cc1	Tgondii IFNg -102
COc1ccc(CN(C)C[C@@H]2OCCCC[C@@H](C)Oc3ccc(NC(=O)C4CCCCC4)cc3C(=O)N([C@H](C)CO)C[C@@H]2C)cc1	none
CCCC(=O)N1CCCC1c1ncc(C(=O)Nc2ccccc2OC)c(C)n1 (stereo not given)	none
Cc1ccc(CN(Cc2cccnc2)C2CC(C)(C)NC(C)(C)C2)s1	none
CCC(=O)N1CCc2c([nH]c3ccc(Cl)cc23)C12C(=O)N(C)c1ccccc12 (stereo not given)	none
Cc1ccc(NC(=O)CC(=O)NCCCn2ccnc2)cc1Cl	none
COc1ccc(NC(=O)c2c(O)c3cccnc3n(-c3ccc(F)cc3)c2=O)cc1F	none
COc1ccc(CN2COc3ccc(Cl)cc3C2)cc1	Tgondii IFNg -89
Cc1cc2c(cc1O)NC(=O)CC2c1nccs1 (stereo not given)	none
Cc1cc(C)n(-c2cccc(CN3CCC(N)(C(=O)O)C3)c2)n1 (stereo not given)	none
Cc1c(S(=O)(=O)N2CCC3(CC2)Nc2cc(F)ccc2-n2cccc23)cnn1C(F)F	none
Cn1ncc(C(=O)Sc2ccc(Cl)cc2)c1-n1cccc1	Tgondii IFNg -94
Nc1ccccc1Nc1nc2ccccc2[nH]1	none
O=C1CC2(CCN(C(=O)NCc3ccc(F)cc3)CC2)Oc2ccccc21	none
O=C(Cc1ccsc1)Nc1ccc(-c2cn3c4c(nnc3n2)CCCC4)cc1	none
O=C1CSC(=O)N1CCS(=O)(=O)c1ccc(Cl)cc1	none
CC(C)(C(=O)N1CCC(C(=O)Nc2ccccn2)C1)c1ccc(F)cc1 (stereo not given)	none
COCCn1ccnc1C1CC(=O)Nc2cc(O)c(C)cc21 (stereo not given)	none
FC(F)(F)c1ccc(-c2cc(NC3CCNCC3)nc3[nH]ccc23)nc1	none
CCc1ccccc1-c1ccc2cc[nH]c(=O)c2c1	none
CN(C)CCN1C(=O)CCC2C1CCN2Cc1ccc2c(c1)OCO2 (stereo not given)	none
CCn1c(=O)c(-c2nc(-c3ccc(OC)cc3OC)no2)c(O)c2ccccc21	none
Nc1ccc2c(c1)N(C(=O)c1cccnc1)CC2	none
CC(C)c1ccc(NS(=O)(=O)c2cc3c4c(c2)CCC(=O)N4CCC3)cc1	none
Cc1nc2n(n1)CCN(C(=O)c1cc3c(s1)CCC3)C2	none
